The values that follow come from PubChem BioAssay AID686922 (National Center for Advancing Translational Sciences (NCATS), 2013).

Several values for one entry are separate records, joined by “and”; a condition that tells them apart may be missing. Equal values may be shown once. Records with an inconclusive call do not appear. Unmarked numbers belong to inactive results. Activity calls are given as the source filed them. Calls follow the shape of the dose curve; as a rule, active = well fitted inhibition curve with a large enough effect; inconclusive = small, poorly fitted or top-dose-only effect; inactive = no such curve, though single readings can be large or run the other way.

The test is described as follows: qHTS screen for inhibitors of ELG1-dependent DNA repair in human embryonic kidney (HEK293T) cells expressing luciferase-tagged ELG1: MMS Viability Assay for probe SAR. To be noted: HEK293T ELG1-luc + MMS viability, CellTiter-Glo, 16 h; series mostly up to 46.1 µM; activity change, negative = lower viability: at the top concentration. The source says:
Cancer cells divide rapidly compared to normal cells in the body. During cell division, cancer cells need to duplicate their genome by DNA replication. The failure of genome duplication leads to cancer cells' death. Therefore, inhibitors of DNA replication could specifically kill cancer cells. Based on this concept, many chemotherapeutic agents were developed and have been used to treat cancer patients. However, there are a limited number of agents available in the clinical setting, and some of those that do exist have low efficacy and severe side effects. Therefore, if we can find the compounds that effectively block DNA replication either by directly damaging DNA or by inhibiting other cellular mechanisms, the options for cancer treatment will be broadened. With this in mind, we developed a quantitative high-throughput ELG1-luciferase reporter gene assay. Small molecules that specifically block ELG1 function in response to DNA damage can be identified by monitoring the suppression of luciferase activity. Since ELG1 defines a pathway for repairing DNA damage, agents blocking ELG1 function can be used to sensitize cancer cells to chemotherapeutic agents whose mechanism of action involves the induction of DNA damage. Cytotoxicity of the active compounds in the ELG1 qHTS assay with MMS stimulation (AID 493125) was assessed using the CellTiter-Glo Luminescent Cell Viability Assay kit (Promega, USA). CellTiter-Glo measures the intracellular ATP present in metabolically active cells using Ultra-Glo as the luciferase to detect ATP levels. In brief, the luciferase in the buffer catalyzes the oxidation of luciferin to oxyluciferin and light which is dependent on ATP. […] DMSO and wells with media alone were used as positive and negative controls, respectively. Inactivity to this assay is the desirable outcome. NIH Molecular Libraries Probe Production Network [MLPCN] NIH Chemical Genomics Center [NCGC] MLPCN Grant: R03 MH092164 Assay Provider: Kyungjae Myung, NHGRI, NIH
ELG1-luc HEK293T cells will be seeded in 1536-well plates at a density of 2,000 cells/well. Approximately 5 hours after plating, compounds will be added to the plate by pin tool transfer and MMS will be added by FRD dispenser (final concentration of MMS = 10 µM). 16 hours following the addition of the compounds, cell viability will be measured using CellTiter Glo.
On the technique in general: Quantitative high-throughput screening tests each substance at several concentrations.
Take `Fc1cc(Nc2nc(-c3ccncc3)nc3ccccc23)ccc1-n1cncn1`: the Potency entry is “inactive”. Still for that read-out and setting: in the case of `Fc1cc(Nc2nc(-c3ccncc3)nc3ccccc23)ccc1-c1cccc(C(F)(F)F)c1` it was 20.9 µM (active). With `Fc1ccc(-c2nc(-c3ccncc3)nc3ccccc23)cc1F`, the “activity change, negative = lower viability” value is -13.7%. `O=[N+]([O-])c1ccc(-c2nc(Nc3ccc(F)c(F)c3)c3ccccc3n2)cc1`: the “activity change, negative = lower viability” value is -10.1%.

In the case of `COc1ccc(-n2c(C)c(C(C)=O)c3ccccc32)cc1`, the Potency entry was “inactive”. Still for that read-out and setting: next, `Fc1ccc(-c2ccc(Nc3nc(-c4ccncc4)nc4ccccc34)cc2F)c(Cl)c1`: 18.7 µM (active); `Fc1cc(Nc2nc(-c3ccncc3)nc3ccccc23)ccc1C(F)(F)F`: 7.43 µM (active) and 16.6 µM (active); `COc1cc(Nc2nc(-c3ccncc3)nc3ccccc23)ccc1F`: 23.5 µM (active) and 20.9 µM (active). Turning to `Fc1cc(Nc2nc(-c3ccncc3)nc3ccccc23)ccc1-c1cc(F)c(F)c(F)c1`, the “activity change, negative = lower viability” value was 4.68%. Take `COC(=O)c1ccc(Nc2nc(-c3ccncc3)nc3ccccc23)cc1OC`: the “activity change, negative = lower viability” value was 3.72%.

Consider `CCOC(=O)c1ccc2c(c1)c(C(C)=O)c(C)n2-c1ccc(OC)cc1`, for which the “activity change, negative = lower viability” value is 1.14%. In the case of `COc1cc(Nc2nc(-c3ccncc3)nc3ccccc23)ccc1N1CCN(C)CC1`, the “activity change, negative = lower viability” value was 4.02%. Same read-out and setting: next, `Fc1cc(Nc2nc(-c3ccncc3)nc3ccccc23)ccc1-c1ccc2[nH]ncc2c1`: -12.3%.

Regarding `Cc1cc(-c2nc(Nc3ccc(F)c(F)c3)c3ccccc3n2)ccn1`, the “activity change, negative = lower viability” value is 5.15%. Same read-out and setting: in the case of `COc1cc(Nc2nc(-c3ccncc3)nc3ccccc23)ccc1NS(C)(=O)=O` it was -4.62%; in that of `O=c1cc(-c2nc(Nc3ccc(F)c(F)c3)c3ccccc3n2)cc[nH]1`, 9.88%; in that of `COc1ccc(-c2ccc(Nc3nc(-c4ccncc4)nc4ccccc34)cc2F)cc1F`, -27.8%.

Consider `COc1nccc(-c2nc(Nc3ccc(F)c(F)c3)c3ccccc3n2)c1Cl`, for which the “activity change, negative = lower viability” value is -4.2%.

As for `CSc1ccccc1-c1ccc(Nc2nc(-c3ccncc3)nc3ccccc23)cc1F`, the “activity change, negative = lower viability” value was -35.6%. Same read-out and setting: next, `Nc1cc(-c2nc(Nc3ccc(F)c(F)c3)c3ccccc3n2)ccn1`: 11.4%. On the same count and under the same terms, next, `COc1ccc(-c2nc(Nc3ccc(F)c(F)c3)c3ccccc3n2)cc1`: -27.9%; `Oc1ccc(Nc2nc(-c3ccncc3)nc3ccccc23)cc1F`: -27.3%; `Fc1ccc(Nc2cc(-c3ccccc3)nc(-c3ccncc3)n2)cc1F`: -28.5%. `Fc1cc(Nc2nc(-c3ccncc3)nc3ccccc23)ccc1-c1cccc(OC(F)(F)F)c1`: the Potency is 18.7 µM (active). With `Fc1cc(Nc2nc(-c3ccncc3)nc3ccccc23)ccc1-c1cn[nH]c1`, the “activity change, negative = lower viability” value was -4.27%. On to `Fc1ccc(Nc2nc(-c3ccnc(C(F)(F)F)c3)nc3ccccc23)cc1F`, for which the Potency is 20.9 µM (active). Regarding `Fc1cc(Nc2nc(-c3ccncc3)nc3ccccc23)ccc1-c1cccnc1`, the “activity change, negative = lower viability” value was 1.55%.

Regarding `Fc1cccc(-c2ccc(Nc3nc(-c4ccncc4)nc4ccccc34)cc2F)c1`, the “activity change, negative = lower viability” value was -21.1%. On to `Fc1cc(Nc2nc(-c3ccncc3)nc3ccccc23)ccc1-c1ccncc1`, for which the “activity change, negative = lower viability” value was 2.69%.

As to `Cc1nc2ccc(Nc3nc(-c4ccncc4)nc4ccccc34)cc2s1`, the “activity change, negative = lower viability” value is -3.61%.

On to `COc1ccc(Nc2nc(-c3ccncc3)nc3ccccc23)cc1F`, for which the “activity change, negative = lower viability” value is 6.58%. On the same count and under the same terms, next, `Fc1cc(Nc2nc(-c3ccncc3)nc3ccccc23)ccc1OCC(F)(F)F`: -9.42%.

As for `COc1cnccc1-c1nc(Nc2ccc(F)c(F)c2)c2ccccc2n1`, the Potency is 16.6 µM (active). As to `Fc1ccc(Nc2nc(-c3ccnc(N4CCCCC4)c3)nc3ccccc23)cc1F`, the “activity change, negative = lower viability” value was 3.34%. As to `COc1ccc(-n2c(C)c(C(C)=O)c3cc(O)ccc32)cc1`, the “activity change, negative = lower viability” value was 12.3%. As for `COc1cc(-c2nc(Nc3ccc(F)c(F)c3)c3ccccc3n2)c(F)cn1`, the Potency was 23.5 µM (active). Consider `Fc1cc(Nc2nc(-c3ccncc3)nc3ccccc23)ccc1-c1ccc(F)c(F)c1F`, for which the “activity change, negative = lower viability” value is 3.54%. On the same count and under the same terms, in the case of `Fc1cc(Nc2nc(-c3ccncc3)nc3ccccc23)ccc1-c1cccc(OC(F)F)c1` it was -22.4%; in that of `Fc1cc(Nc2nc(-c3ccncc3)nc3ccccc23)ccc1-c1ccnc(C(F)(F)F)c1`, -11.2%. For the compound `CN1CCN(c2ccc(Nc3nc(-c4ccncc4)nc4ccccc34)cc2F)CC1`, the “activity change, negative = lower viability” value was -7.11%.
